Screening results from PubChem.
AMA1 RON2 block: inhibitors of Plasmodium falciparum AMA1-RON2 interaction. AlphaScreen AMA1-biotinylated RON2 peptide binding. AID 720542. Potency, µM (highest dose often 58.2 µM), inactives show at the highest dose activity change, negative = inhibition, actives largely listed as inhibitors. 360,000 compounds, 0.2% hits;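 note: 0% = vehicle wells and -100% = peptide control; nearly all actives have a fitted effect of over 45% in size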
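AMA1 (3D7) with his tag at 25 nM final met compounds first, then biotinylated RON2 peptide at 25 nM; detection used donor plus acceptor beads, 10 µg/mL apiece, read by AlphaScreen after 30 min at room temperature.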
AmpC inh no detg: inhibitors of E. coli AmpC beta-lactamase without detergent; AmpC nitrocefin hydrolysis, absorbance 480 nm, 0.0001% Triton; AID 485341; 330,000 compounds, 0.52% hits; Potency, µM (series often up to 57.1 µM), for the others: top-dose activity change, negative = inhibition, hits mostly inhibitors;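 note: plate controls were no compound for no effect and no enzyme for full effect; nearly all actives have a fitted effect of over 20% in size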
Target sequence (P00811 whole entry, looked up): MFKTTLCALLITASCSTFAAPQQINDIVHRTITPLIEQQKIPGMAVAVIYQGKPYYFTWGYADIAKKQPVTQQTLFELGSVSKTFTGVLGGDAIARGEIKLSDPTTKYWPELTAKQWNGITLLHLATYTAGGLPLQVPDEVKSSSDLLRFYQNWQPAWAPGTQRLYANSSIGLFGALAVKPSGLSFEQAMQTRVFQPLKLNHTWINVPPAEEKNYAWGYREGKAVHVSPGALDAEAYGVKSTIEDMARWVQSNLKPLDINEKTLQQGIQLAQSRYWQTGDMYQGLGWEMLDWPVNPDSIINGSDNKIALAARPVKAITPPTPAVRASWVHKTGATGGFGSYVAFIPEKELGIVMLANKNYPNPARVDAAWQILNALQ
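AmpC (5.3 nM in the dispensed reagent) in 20 mM phosphate pH 7.0 with 0.01% (detergent screen) or 0.0001% Triton X-100 was preincubated with compounds for 15 min at room temperature. Nitrocefin was then added from an 800 uM solution, and hydrolysis was followed at 480 nm.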
Pf growth 48h: P. falciparum growth inhibition at 48 hours (one generation). P. falciparum luciferase growth in erythrocytes, 48 h. Potency, µM (series often up to 28.7 µM), for inactives: top-dose activity change, negative = inhibition, actives largely listed as inhibitors. 310,000 compounds, 5.9% hits. AID 504832
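Parasite viability was followed by luminescence of a genomically integrated firefly luciferase. Cultures held 0.1% parasitemia at 2% hematocrit (final), incubated under 5% CO2 at 37 C.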
Pf growth 96h: P. falciparum growth inhibition at 96 hours. P. falciparum luciferase reporter growth, 96 h. Potency, µM (titrated, usually from 28.7 µM), without a hit: at the top dose activity change, negative = inhibition, usual class: inhibitors. 320,000 compounds, 6.9% hits. AID 504834
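96 h incubation, 37 C, 5% CO2, of luciferase-reporter P. falciparum-infected RBCs (2% hematocrit, 0.05% parasitemia final) with test compounds; endpoint luminescence.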
HCV inh: blocks hepatitis C virus. Huh7.5.1 HCVcc-Cre infection, luciferase reporter, 44 h. Potency, µM (titrated, usually from 41.8 µM), inactives show at the top dose activity change, negative = inhibition, most hits filed as inhibitors. 340,000 compounds, 3.4% hits. AID 651820
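Whole-lifecycle infectious HCVcc-Cre system; cells 1,000/well, compound then virus (~0.5 moi) added 4 h after plating, 44 h culture. Luciferase read 15 sec following 15 min substrate incubation, room temp.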
AmpC inh detg: inhibitors of E. coli AmpC beta-lactamase with detergent; 370,000 compounds, 0.041% hits; Potency, µM (highest dose often 114 µM), for inactives: top-dose activity change, negative = inhibition, usual class: inhibitors; P00811; AmpC hydrolysis of nitrocefin, absorbance 480 nm, 0.01% Triton; AID 485294;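 note: 0% = no-compound wells and -100% = no-enzyme wells; nearly all actives have a fitted effect of over 25% in size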
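20 mM phosphate pH 7.0 + 0.01% (detergent screen) or 0.0001% Triton X-100; 5.3 nM AmpC reagent; cpd preinc 15 min RT; nitrocefin (800 uM stock) to start; A480 q20 s × 4 min; Activity was normalised to no-enzyme and no-compound control wells.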
* marks the source's active call; other numbers are inactive results; ? = inconclusive; / = no result given. In the library only some 11% were active in any assay of this set; here they are far more common. Calls come from the whole dose curve; as a rule, active = well fitted curve in the direction sought with a large enough effect; inconclusive = small, poorly fitted or top-dose-only effect, or another doubt; inactive = no such curve, though single readings can be large; an effect the other way counts as inactive or inconclusive. Unless noted, % is set by controls: 0 for no effect and ±100 for the full control effect; potency is the fitted concentration of half-maximal effect.

SMILES	AMA1 RON2 block	AmpC inh no detg	Pf growth 48h	Pf growth 96h	HCV inh	AmpC inh detg
Cc1ccc(CNC(=O)COCc2cc(-c3ccc4c(c3)OCO4)on2)cc1	/	/	/	/	/	12%
COc1ccc(C(=O)C(Cc2ccccc2)N(C)C)cc1 (centres undefined)	-7%	3%	?	1.3µM*	-3%	4%
CCOC(=O)c1[nH]c2ccccc2c1NC(=O)c1ccc(S(=O)(=O)N(C)C)cc1	-5%	0%	10µM*	10µM*	7%	?
CCn1cc(Cl)c(C(=O)Nc2cccc(C(F)(F)F)c2)n1	13%	15%	174%	2.6µM*	1%	-2%
O=C(NCc1ccccc1)c1cccc(COc2ccc(Cl)cc2)c1	44%	0%	138%	375%	?	-2%
COc1cc2c(cc1OC)C(C)=NC1(CCCCC1)C2	2%	-1%	?	17%	3%	3%
CCC(=O)N(Cc1c(C)nn(-c2ccccc2)c1Cl)c1ccc(Cl)cc1	-22%	161%	10µM*	3%	?	?
O=C(CSc1cn(Cc2ccccc2)c2ccccc12)Nc1nccs1	14%	-41%	/	?	-22%	-11%
CCN(CC)C(=O)Cn1nnc2sc(-c3ccccc3)cc2c1=O	/	/	/	/	/	5%
CC(=O)c1c(C)[nH]c(C(=O)NCc2ccccc2Cl)c1C	-4%	-24%	?	/	13µM*	1%
O=c1c2c3c(sc2nnn1Cc1ccc(F)cc1)CCCC3	/	/	/	/	/	12%
CC(=O)Nc1ccc(S(=O)(=O)N2CCN=C2SCc2cccc(C)c2)cc1	-1%	14%	-10%	?	?	-13%
COc1ccc(CCNC(=O)C/C(C)=N/NC(=O)C2CCCCC2)cc1OC	-13%	-19%	-4%	8.3µM*	4%	-5%
Cc1ccc(-n2ncc3c(Nc4ccccc4C)ncnc32)cc1	/	/	/	/	/	5%
CCc1sc(C(=O)NCCCN2CCCC2=O)cc1Br	-10%	/	/	/	7%	/
Cc1cc(C)c(S(=O)(=O)N2CCN(C(=O)c3cc4ccccc4o3)CC2)c(C)c1	0%	-14%	?	?	0%	0%
COc1cccc(CN(C)Cc2nc(C3CC3)no2)c1	0%	-2%	75%	12µM*	-3%	7%
CCN(CC)S(=O)(=O)c1cccc(C(=O)/C=C2/N(C)c3ccccc3C2(C)C)c1	24%	-3%	?	?	10µM*	-9%
CCOC(=O)c1cnc(-n2nc(C)cc2C)nc1Nc1ccc2c(c1)OCO2	/	-17%	12%	15µM*	/	11%
CCC(=O)Nc1ccc(N2CCC(C)CC2)cc1	-1%	-5%	-17%	10µM*	7%	-10%
CC(C)(C)[C@@H]1C=C(C(=O)N2CCN(Cc3ccccc3)CC2)O[C@H](OCc2ccc(CO)cc2)C1	-2%	147%	?	15µM*	13%	-6%
Cc1ccc(C)n1CCN1CCN(C(=O)CSc2nc3ccccc3nc2N2CCOCC2)CC1	-1%	170%	12µM*	-1%	7%	?
Cc1c2cnn(CC(=O)NC(C)C)c(=O)c2c(C)n1Cc1cccc(Cl)c1	/	/	/	/	/	2%
COCCNC(=O)CN1C(=O)COc2ccc(S(=O)(=O)N3CCCC3)cc21	/	/	/	/	/	-21%
C=CCOC(=O)C1=C(C)NC(C)=C(C(=O)OCC=C)C1c1ccco1	22%	18%	?	?	11µM*	-3%
COc1ccc(CNC(=O)c2cc(C)nc3c2c(C)nn3-c2cccc(Cl)c2C)cc1	/	/	/	/	/	14%
COC(=O)C1=C(C)NC(=O)CC1c1cc2c(cc1Br)OCO2 (centres undefined)	6%	-13%	?	-19%	2%	-10%
COc1cc(/C=C(\C#N)c2nc3ccccc3[nH]2)ccc1OCc1cccc(C(F)(F)F)c1	/	/	/	/	/	1%
